Measured values published in the supplement of paper PMC10811239.

These compounds were tested on LEGO organoid PTCC (PTEN-/-; TP53-/-; CDKN2A-/-; CDKN2B-/-) (assay: bioluminescence (viable cell) signal fold change after vs before treatment, normalised to DMSO (ratio); higher = more tumour cell growth / less inhibition). Conditions: 10 µM; treatment time 6 days.
Method: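 Luc2-labelled iPSC-derived glioblastoma-like organoids (LEGOs, genotypes PT = PTEN-/-;TP53-/-, PTCC = plus CDKN2A/B-/-, PTN = plus NF1-/-) were treated with 10 uM drug for 6 days (applied every other day) at 37 C. Bioluminescence imaging was done before treatment and 2 days after the last dose. BLI signals were normalised to the DMSO control on the same day and then to the pre-treatment signal (N=3).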

| Compound | bioluminescence |
| --- | --- |
| CC[C@@H](C(N)=O)N1CCCC1=O [Levetiracetam] | 1.07 |
| Cl.Cn1c(CCCC(=O)O)nc2cc(N(CCCl)CCCl)ccc21 [Bendamustine hydrochloride] | 0.752 |
| CN[C@@H]1C[C@H]2O[C@@](C)([C@@H]1OC)n1c3ccccc3c3c4c(c5c6ccccc6n2c5c31)C(=O)NC4 [Staurosporine] | 0 |
| COc1ccc(C(CN(C)C)C2(O)CCCCC2)cc1.Cl (configuration not stated) [Venlafaxine hydrochloride] | 0.737 |
| CCN(C)C(=O)Oc1cccc([C@H](C)N(C)C)c1.O=C(O)[C@H](O)[C@@H](O)C(=O)O [Rivastigmine tartrate] | 0.566 |
| Cc1cccc([C@H](C)c2cnc[nH]2)c1C.Cl [Dexmedetomidine HCl] | 1.39 |
| CCC1(c2ccc(N)cc2)CCC(=O)NC1=O (configuration not stated) [Aminoglutethimide] | 1.11 |
| CC(C)c1cccc(C(C)C)c1O [Propofol] | 0.675 |
| CCN(C)C(=O)Oc1cccc([C@H](C)N(C)C)c1 [Rivastigmine] | 0.555 |
| NCC1(CC(=O)O)CCCCC1 [Gabapentin] | 1.26 |
| O=C(O)CCCc1ccc(N(CCCl)CCCl)cc1 [Chloroambucil] | 1.06 |
| CCOC(=O)c1cncn1[C@H](C)c1ccccc1 [Etomidate] | 1.01 |
| COc1cc2c(cc1OC)[C@@H]1CC(=O)[C@@H](CC(C)C)CN1CC2.COc1cc2c(cc1OC)[C@H]1CC(=O)[C@H](CC(C)C)CN1CC2 [Tetrabenazine] | 1.1 |
| NCC(CC(=O)O)c1ccc(Cl)cc1 (configuration not stated) [Baclofen] | 0.877 |
| CN(C)C(=O)Oc1ccc[n+](C)c1.[Br-] [Mestinon] | 1.67 |
| Cc1n[nH]cc1-c1cc2[nH]c([C@@H]3CC4CCN3CC4)nc(=O)c2s1 [Simurosertib] | 1.46 |
| CC(C)C[C@H]1C(=O)N2CCC[C@H]2[C@]2(O)O[C@](NC(=O)[C@@H]3C[C@@H]4c5cccc6[nH]cc(c56)C[C@H]4N(C)C3)(C(C)C)C(=O)N12.CC(C)[C@@]1(NC(=O)[C@@H]2C[C@@H]3c4cccc5[nH]cc(c45)C[C@H]3N(C)C2)O[C@@]2(O)[C@@H]3CCCN3C(=O)[C@H](Cc3ccccc3)N2C1=O.CC(C)[C@H]1C(=O)N2CCC[C@H]2[C@]2(O)O[C@](NC(=O)[C@@H]3C[C@@H]4c5cccc6[nH]cc(c56)C[C@H]4N(C)C3)(C(C)C)C(=O)N12.CCC(C)[C@H]1C(=O)N2CCC[C@H]2[C@]2(O)O[C@](NC(=O)[C@@H]3C[C@@H]4c5cccc6[nH]cc(c56)C[C@H]4N(C)C3)(C(C)C)C(=O)N12.CS(=O)(=O)O [Dihydroergotoxine mesylate] | 1.82 |
